PubChem BioAssay AID1159580 (chemical genetic matrix, 2015)
About 2,000 (36%) of roughly 5,500 compounds were called active. Not shown: some 18% with an inconclusive outcome. Rule as the data show it: active = normalized growth mostly below about 0.91 (no sharp cut-off); inconclusive = no clear call, values can overlap the other calls; inactive = mostly above about 0.92. This is one part of the list.

Assay: chemical genetic growth profiling, strain panel (AID 1159580);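 also: tested at 20 µM; growth read once vehicle control cultures reached saturation at 30 °C; 1 = growth at the plate median or of vehicle wells; lower values mean less growth of the strain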
Details: growth OD

Measured: normalized growth

COC(=O)C[C@H]1C(C)(C)[C@@H](O)[C@@H]2CC3=C4CC(O)O[C@@H](c5ccoc5)[C@]4(C)CCC3[C@@]1(C)C2=O (some centres not stated)
inactive: S. cerevisiae deletion strains, locus YJL187C, strain SWE1, active compounds read low 1.03 | S. cerevisiae deletion strains, locus YJR066W, strain TOR1, active compounds read low 0.962 | S. cerevisiae deletion strains, locus YJR075W, strain HOC1, active compounds read low 0.99 | S. cerevisiae deletion strains, locus YKL009W, strain mrt4, active compounds read low 0.985 | S. cerevisiae deletion strains, locus YKL068W, active compounds read low 0.98 | S. cerevisiae deletion strains, locus YKL085W, strain MDH1 (second series), active compounds read low 0.99 | S. cerevisiae deletion strains, locus YKL085W, strain MDH1, active compounds read low 0.99 | S. cerevisiae deletion strains, locus YKL160W, strain elf1, active compounds read low 0.998 | S. cerevisiae deletion strains, locus YKL190W, strain CNB1, active compounds read low 1 | S. cerevisiae deletion strains, locus YKR001C, strain vps1, active compounds read low 0.98 | S. cerevisiae deletion strains, locus YKR026C, strain gcn3, active compounds read low 1.02 | S. cerevisiae deletion strains, locus YKR091W, strain srl3, active compounds read low 1.01 | S. cerevisiae deletion strains, locus YLL001W, strain dnm1, active compounds read low 0.994 | S. cerevisiae deletion strains, locus YLL026W, active compounds read low 1.02 | S. cerevisiae deletion strains, locus YLL041C, strain sdh2, active compounds read low 1.02 | S. cerevisiae deletion strains, locus YLR027C, strain aat2, active compounds read low 1.04 | S. cerevisiae deletion strains, locus YLR039C, strain RIC1, active compounds read low 0.981 | S. cerevisiae deletion strains, locus YLR058C, strain SHM2, active compounds read low 1 | S. cerevisiae deletion strains, locus YLR102C, strain apc9, active compounds read low 0.99 | S. cerevisiae deletion strains, locus YLR113W, strain HOG1, active compounds read low 0.971 | S. cerevisiae deletion strains, locus YLR221C, strain rsa3, active compounds read low 1.06 | S. cerevisiae deletion strains, locus YLR258W, strain gsy2, active compounds read low 0.99 | S. cerevisiae deletion strains, locus YLR262C, strain YPT6 (second series), active compounds read low 1.01 | S. cerevisiae deletion strains, locus YLR268W, strain sec22, active compounds read low 1.02 | S. cerevisiae deletion strains, locus YLR320W, strain mms22, active compounds read low 1.06 | S. cerevisiae deletion strains, locus YLR342W, strain FKS1, active compounds read low 1.02 | S. cerevisiae deletion strains, locus YLR357W, strain rsc2, active compounds read low 1.04 | S. cerevisiae deletion strains, locus YLR370C, strain arc18, active compounds read low 1 | S. cerevisiae deletion strains, locus YLR371W, strain rom2, active compounds read low 0.96 | S. cerevisiae deletion strains, locus YLR384C, strain iki3, active compounds read low 0.999 | S. cerevisiae deletion strains, locus YLR418C, strain cdc73, active compounds read low 0.946 | S. cerevisiae deletion strains, locus YML016C, strain PPZ1, active compounds read low 1.01 | S. cerevisiae deletion strains, locus YML032C, strain rad52, active compounds read low 0.983 | S. cerevisiae deletion strains, locus YML120C, strain ndi1, active compounds read low 0.995 | S. cerevisiae deletion strains, locus YML124C, strain tub3, active compounds read low 0.981 | S. cerevisiae deletion strains, locus YMR058W, strain fet3, active compounds read low 1.04 | S. cerevisiae deletion strains, locus YMR078C, strain ctf18, active compounds read low 0.957 | S. cerevisiae deletion strains, locus YMR125W, strain sto1, active compounds read low 1.02 | S. cerevisiae deletion strains, locus YMR129W, active compounds read low 1.02 | S. cerevisiae deletion strains, locus YMR205C, strain PFK2, active compounds read low 1.03 | S. cerevisiae deletion strains, locus YMR223W, strain ubp8, active compounds read low 0.988 | S. cerevisiae deletion strains, locus YMR231W, strain pep5, active compounds read low 1.02 | S. cerevisiae deletion strains, locus YMR263W, strain SAP30, active compounds read low 0.983 | S. cerevisiae deletion strains, locus YMR307W, strain GAS1, active compounds read low 1.09 | S. cerevisiae deletion strains, locus YNL067W, strain RPL9B, active compounds read low 0.967 | S. cerevisiae deletion strains, locus YNL071W, strain lat1, active compounds read low 1 | S. cerevisiae deletion strains, locus YNL153C, strain GIM3, active compounds read low 0.978 | S. cerevisiae deletion strains, locus YNL183C, strain NPR1, active compounds read low 0.987 | S. cerevisiae deletion strains, locus YNL209W, strain ssb2, active compounds read low 1 | S. cerevisiae deletion strains, locus YNL233W, strain BNI4, active compounds read low 1.02 | S. cerevisiae deletion strains, locus YNL248C, strain rpa49, active compounds read low 1.05 | S. cerevisiae deletion strains, locus YNL250W, strain rad50, active compounds read low 0.944 | S. cerevisiae deletion strains, locus YNL271C, strain bni1, active compounds read low 0.981 | S. cerevisiae deletion strains, locus YNL298W, strain CLA4, active compounds read low 0.981 | S. cerevisiae deletion strains, locus YNL307C, strain MCK1, active compounds read low 0.994 | S. cerevisiae deletion strains, locus YNL322C, strain KRE1 (second series), active compounds read low 1.04 | S. cerevisiae deletion strains, locus YNR049C, strain mso1, active compounds read low 1.01 | S. cerevisiae deletion strains, locus YNR052C, strain pop2, active compounds read low 0.975 | S. cerevisiae deletion strains, locus YOL006C, strain TOP1, active compounds read low 1.12 | S. cerevisiae deletion strains, locus YOL012C, strain htz1 0.701 | S. cerevisiae deletion strains, locus YOL147C, strain pex11, active compounds read low 0.985 | S. cerevisiae deletion strains, locus YOR001W, strain rrp6, active compounds read low 1.06 | S. cerevisiae deletion strains, locus YOR061W, strain CKA2, active compounds read low 1 | S. cerevisiae deletion strains, locus YOR069W, strain VPS5, active compounds read low 1.01 | S. cerevisiae deletion strains, locus YOR070C, strain gyp1, active compounds read low 1.02 | S. cerevisiae deletion strains, locus YOR080W, strain dia2, active compounds read low 1.03 | S. cerevisiae deletion strains, locus YOR083W, strain WHI5, active compounds read low 0.988 | S. cerevisiae deletion strains, locus YOR106W, strain vam3, active compounds read low 0.954 | S. cerevisiae deletion strains, locus YOR136W, strain idh2, active compounds read low 0.999 | S. cerevisiae deletion strains, locus YOR144C, strain elg1, active compounds read low 0.99 | S. cerevisiae deletion strains, locus YOR184W, strain ser1, active compounds read low 1.03 | S. cerevisiae deletion strains, locus YOR231W, strain MKK1, active compounds read low 0.983 | S. cerevisiae deletion strains, locus YOR265W, strain rbl2, active compounds read low 1 | S. cerevisiae deletion strains, locus YOR270C, strain vph1, active compounds read low 1.05 | S. cerevisiae deletion strains, locus YOR290C, strain snf2, active compounds read low 0.953 | S. cerevisiae deletion strains, locus YOR316C, strain cot1, active compounds read low 0.985 | S. cerevisiae deletion strains, locus YPL051W, strain arl3, active compounds read low 1.04 | S. cerevisiae deletion strains, locus YPL078C, strain atp4, active compounds read low 0.976 | S. cerevisiae deletion strains, locus YPL106C, strain sse1, active compounds read low 1.04 | S. cerevisiae deletion strains, locus YPL240C, strain hsp82, active compounds read low 1.01 | S. cerevisiae deletion strains, locus YPL256C, strain CLN2, active compounds read low 1.01 | S. cerevisiae deletion strains, locus YPR119W, strain clb2, active compounds read low 0.977 | S. cerevisiae deletion strains, locus YPR141C, strain kar3, active compounds read low 0.977 | S. cerevisiae deletion strains, locus YPR163C, strain tif3, active compounds read low 0.989 | S. cerevisiae deletion strains, locus YPR167C, strain met16, active compounds read low 0.971 | S. cerevisiae deletion strains, strain wtn01, active compounds read low 1 | S. cerevisiae strains, strain wild type, active compounds read low 1.03
